The supplement of paper PMC9477273

System: DRIVER-selected RNA biosensor (aptazyme) pool
Experiment: maximum fold change of ribozyme cleavage across biosensor pool versus no-compound control; higher = stronger biosensor response (ligand inhibits cleavage)
Conditions: 10 µM
Method: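 CleaveSeq: a pool of resynthesized hammerhead-ribozyme RNA biosensors (sTRSV scaffold with randomized loops, 1,730 sequences) was T7-transcribed at 37 °C for 15-30 min with a single compound at 10 µM. Cleaved and uncleaved products were counted by NGS, and fold change of cleavage was computed against the DMSO-only condition. The value is the maximum fold change of cleavage over all biosensors in the pool. About 255 compounds were tested individually.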

Compound	maximum fold change
COc1cc(OC)c(OC)cc1/C=C1N=C(c2ccco2)OC1=O	2.19
O=C(c1cc(-c2ccccc2)n[nH]1)N1CCn2c1nc1ccccc12	5.17
OCCCN/C=C/1C(=O)CC(CC1=O)c1ccc(cc1)OC (stereo not given)	1.74
CCOc1ccc(/C=C2\SC(N3CC(C)OC(C)C3)=NC2=O)cc1 (stereo not given)	2.08
C=Cc1ccc(Cn2c(C(=O)O)c(CNCC3CCCO3)c3ccc(C)cc32)cc1 (stereo not given)	2.75
Cc1ccc2[nH]c(=O)c3cc(C(=O)NCCCN(C)Cc4ccccc4)sc3c2c1	7.38
N=C1/C(=C\c2ccc(Br)cc2)C(=O)N=C2SC(N3CCOCC3)=NN12	2.79
Cc1ccc(C(=O)/C=C2\Nc3ccccc3NC2=O)cc1C	7.35
N#C/C(=Cc1c(Oc2ccc(cc2)Br)nc2n(c1=O)cccc2)/C(=O)NC1CCCCC1	2.99
O=C1NC2(CCCCC2)N(C(=O)c2ccc(Cl)cc2)C2=C1CCCC2	2.89
COc1cccc(/C=N/NC(=N)N)c1O	5.16
CCOC(=O)c1c(C)c(C(=O)N(CC)C2CCCCC2)c(C)n1C	2.31
COc1cccc(/C=C(\C#N)c2nc3ccccc3[nH]2)c1O	11.2
Cc1cc(C)cc(-n2c(C)cc(/C=C3\C(=N)N4N=C(N5CCOCC5)SC4=NC3=O)c2C)c1	4.19
COc1ccc(C2=NN(CCC(=O)N3CCCCC3)C(=O)CC2)cc1	4.11
COc1ccccc1/C=C1N=C(c2ccc(Br)cc2)OC1=O	2.7
N#C/C(=Cc1c(Oc2ccc(cc2)Br)nc2n(c1=O)cccc2)/C(=O)N1CCOCC1	4.23
COc1ccc(-c2cn3c(C)c(C(=O)NCCCOC(C)C)sc3n2)cc1	2.79
Cc1nn2c(-c3ccncc3)nnc2c2ccccc12	10.8
CCOC(=O)/C(=CC=CN1CCOCC1)/C(=O)C	1.94

Compound	maximum fold change
CC(=O)N1C(=N)S/C(=C/c2cc3ccc(C)cc3nc2O)C1=O	7.51
c1ccc(-c2nc3cc(Oc4ccc5[nH]c(-c6ccccn6)nc5c4)ccc3[nH]2)nc1	2.66
CCOC(=O)N1CCN(c2cnn(-c3nc4ccccc4s3)c(=O)c2Cl)CC1	3.21
O=C(NCc1ccc2c(c1)OCO2)c1cc(-c2ccc(Cl)cc2)n[nH]1	3.13
COc1ccc(S(=O)Cc2ccc(C(=O)NC3CC3)o2)cc1 (stereo not given)	2.4
COc1ccc2c(c1)c(C(=O)O)c(C)n2CCc1ccc(OC)c(OC)c1	2.38
Cc1ccc(C)c(Cn2c(C)c(CNCc3ccc(Cl)cc3)c(C(=O)O)c2C)c1	2.54
O=C(NCc1ccco1)c1ccccc1Br	2.5
Cc1ccc2nc(/C(C#N)=C\c3ccc[nH]3)[nH]c2c1	4.98
COCCN1C(=O)c2[nH]nc(-c3ccccc3O)c2C1c1ccccc1 (stereo not given)	3.01
CCO/C=N/c1oc(C)c(C)c1C#N	3.22
c1sc2c(c1CN1CCC3(CC1)OCCO3)CCCC2	2.61
N#C/C(=Cc1c(Oc2ccccc2Cl)nc2n(c1=O)cccc2)/c1nc2c([nH]1)cccc2	7.4
CC(C)NC(=O)C1(c2ccccc2)CCCC1	2.11
CC(C)CC(NC(=O)/C(=C/c1ccco1)NC(=O)c1ccc(Br)o1)C(=O)O (stereo not given)	1.98
C=Cc1ccc(Cn2c(C)c(CNCCc3ccccc3)c(C(=O)O)c2C)cc1	2.07
Cn1c(-c2ccc3c(c2)OCO3)cnc1NCc1cc(Br)ccc1F	3.3
CCOC(=O)N1CCC(NC(=O)c2ccc(CS(=O)c3cccc(C)c3)o2)CC1 (stereo not given)	2.53
CC1=C(c2ccc(C)cc2)S(=O)(=O)N=C1NCCCN1CCc2ccccc2C1	3.69
CC1CCN(c2ncnc3sc4c(c23)CCC(C)C4)CC1 (stereo not given)	3.18
